PKM2 activator: increases activity of human pyruvate kinase M2; P14618; purified PKM2, Kinase-Glo ATP luminescence, activation; response scale: 0% is enzyme alone, no compound; Potency, µM (doses to about 57.5 µM), for inactives: at the highest dose activation, usual class: activators; 260,000 compounds, 0.34% hits; AID 1631; note: % is set by controls: 0 for no effect and ±100 for the full control effect; nearly all actives have a fitted effect of over 55% in size
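hPK-M2, >95% pure; 0.1 mM ADP / 0.5 mM PEP final; imidazole pH7.2 buffer w/ 7 mM MgCl2, 50 mM KCl; 1 h RT; Kinase-Glo lum. Intermediate enzyme activity for dual inhibitor/activator qHTS.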
Rango release inh: inhibition of RanGTP-driven Rango-importin beta dissociation; O95149+P62826; Biochemical FRET Rango-importin beta, RanGTP-induced dissociation; Potency, µM (series often up to 46.1 µM), inactives show top-dose activity change, negative = inhibition; 340,000 compounds, 0.071% hits; calls by dose curve; note: % of control where 0% means no effect; nearly all actives have a fitted effect of over 45% in size
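Two FRET readings bracket the reaction: one 5 min after compound meets Rango–importin beta, another 45 min after RanGTP-RCC1 (0.6 uM Ran, 0.2 uM RCC1, 2 mM GTP) is added. Only the second defines inhibition.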
ELG1 DNA repair: ELG1-dependent DNA repair inhibition | HEK293T ELG1-luciferase reporter, luminescence, 16 h; DNA damage induced by 5-fluorouridine | Potency, µM (series often up to 46.1 µM), for the others: at the highest dose activity change, negative = inhibition, actives largely listed as inhibitors | 330,000 compounds, 2.3% hits | AID 504467; note: % is set by controls: 0 for no effect and ±100 for the full control effect; nearly all actives have a fitted effect of over 55% in size
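Luminescence from the luciferase reporter, measured 30 min after ONE-Glo reagent at room temperature, was the read-out. Beforehand, 2,000 cells per well were exposed for 16 hr at 37 °C to 5-fluorouridine together with compound or vehicle.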
Rango-impB inh: inhibitors of Rango-importin beta complex formation; Rango CFP/YFP FRET sensor + importin beta, 45 min; Potency, µM (series often up to 92.2 µM), inactives show at the highest dose inhibition of complex formation; 340,000 compounds, 0.031% hits; AID 540263; calls by dose curve;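 note: 0% = DMSO wells and 100% = buffer wells lacking importin beta; nearly all actives have a fitted effect of over 15% in size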
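FRET biosensor Rango (snurportin 1 IBB between N-terminal EYFP and C-terminal Cerulean), 50 nM in PBS/1 mM DTT/0.02% Tween-20/0.1% BSA, preincubated 5 min RT with compound; 0.125 microM importin beta added, 45 min RT, CFP/YFP FRET ratio read.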
Tb PFK block: T. brucei PFK enzyme inhibition; T. brucei PFK, ADP-Glo luminescence; Potency, µM (top dose mostly 57.5 µM), for the others: at the top dose activity, negative = inhibition, hits mostly inhibitors; 330,000 compounds, 0.17% hits; O15648;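 note: 0% = uninhibited 1x PFK enzyme wells and -100% = no-enzyme wells; nearly all actives have a fitted effect of over 60% in size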
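1.25 nM PFK with 0.5 mM F6P and 0.1 mM ATP in 0.1 M TEA pH 8.0, 5 mM MgCl2, incubated 45 min at room temperature; ADP measured by ADP-Glo luminescence; compounds titrated up to 57 uM.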
Tb PGK inh: T. brucei PGK inhibition; PGK/GAPDH coupled, Kinase-Glo luminescence, 60 min; 380,000 compounds, 0.043% hits; Potency, µM (series often up to 57.5 µM), inactives show top-dose activity change, negative = inhibition, actives largely listed as inhibitors; note: % is set by controls: 0 for no effect and ±100 for the full control effect; nearly all actives have a fitted effect of over 60% in size
Target sequence (P07378 whole entry, looked up): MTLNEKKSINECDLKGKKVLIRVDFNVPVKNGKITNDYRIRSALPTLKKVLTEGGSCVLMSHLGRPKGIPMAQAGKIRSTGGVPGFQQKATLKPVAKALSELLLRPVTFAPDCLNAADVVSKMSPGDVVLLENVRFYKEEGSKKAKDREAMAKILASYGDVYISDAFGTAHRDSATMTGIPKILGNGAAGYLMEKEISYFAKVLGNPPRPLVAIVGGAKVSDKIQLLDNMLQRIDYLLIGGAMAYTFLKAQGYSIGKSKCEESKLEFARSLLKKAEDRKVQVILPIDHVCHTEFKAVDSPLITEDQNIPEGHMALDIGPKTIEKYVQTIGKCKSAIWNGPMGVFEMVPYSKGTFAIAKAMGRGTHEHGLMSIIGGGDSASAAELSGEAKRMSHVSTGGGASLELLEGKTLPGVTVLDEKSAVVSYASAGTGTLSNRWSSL
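Recombinant glycosomal PGK reaction used 1,3-bisphosphoglycerate generated in-well by GAPDH (100nM final) in 100mM TEA pH 7.6, 5mM MgCl2, 0.01% Tween-20. After 60 minutes at room temperature, ATP was read by Kinase-Glo Plus luminescence end-point.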
Active calls of the source: *; i = inactive; ? = inconclusive; . = not tested or not shown. Sampled rows, rich in hits. Any-hit rate of the full collection: about 2.4%. Unless noted, calls come from the whole dose curve; as a rule, active = well fitted curve in the direction sought with a large enough effect; inconclusive = small, poorly fitted or top-dose-only effect, or another doubt; inactive = no such curve, though single readings can be large; an effect the other way counts as inactive or inconclusive. Potency is the fitted concentration of half-maximal effect.

SMILES	PKM2 activator	Rango release inh	ELG1 DNA repair	Rango-impB inh	Tb PFK block	Tb PGK inh
CCOc1ccc2nc(Cl)c(CN(C(=O)c3cnccn3)C3CCCC3)cc2c1	11%	8%	15µM*	-3%	-5%	-10%
CC(C)(C)c1ccc(C(=O)Nc2ccc(Oc3cccnc3)nc2)cc1	1%	-8%	2.1µM*	0%	3%	i
C=CCc1ccccc1OCC(O)CN1CCN(CCN2C(=O)c3cccc4cccc(c34)C2=O)CC1 (stereo not given)	-16%	9%	21µM*	0%	-1%	-2%
O=C(/C=C/c1ccccc1)N1CCN(CCN2C(=O)c3cccc4cccc(c34)C2=O)CC1	-2%	-29%	10µM*	?	3%	i
Cc1ccc(C(=O)OCC(=O)c2c[nH]c3ccccc23)cc1	-4%	1%	?	-7%	5%	-1%
CC1=NN(c2ccccc2)C(=O)/C1=C\C=C\c1ccccc1	-1%	14%	18µM*	-2%	1%	-9%
COC(=O)c1ccc2c(=O)n(-c3ccccc3F)c(=S)[nH]c2c1	-1%	0%	18µM*	2%	0%	-3%
CCOC(=O)CC1=C(C(=O)OCC)C(c2cc(OC)c(OC)cc2OC)C(C#N)=C(N)O1 (stereo not given)	0%	15µM*	?	?	12%	i
N#C/C(=C\c1ccc(O)c(O)c1)C(=O)c1ccc(O)c(O)c1	.	-5%	-5%	?	?	1.1µM*
CCOC(=O)c1cc(-c2ccc(OC)cc2)nn1Cc1ccccc1	.	.	.	.	.	8%
Cc1ccc(C(=O)OCC(=O)Nc2ccc(C)c(S(=O)(=O)N3CCCCC3)c2)o1	.	.	.	.	.	-10%
Cc1cccc(C(=O)N2c3ncnn3C3(CCCCC3)[C@@H]3CCCC[C@@H]32)c1	.	.	.	.	.	i
O=C(Nc1ccccc1N1CCOCC1)c1ccccc1NS(=O)(=O)c1ccc(F)c(F)c1	-3%	8%	21µM*	1%	-2%	-5%
COc1ccc(C(=O)N2CCN(c3nc4cc(C)ccc4cc3C#N)CC2)c(OC)c1	-8%	-18%	?	?	26%	-1%
CC(C)Cn1c(N)c(C(=O)COC(=O)Cc2cccs2)c(=O)n(C)c1=O	-9%	5%	-9%	0%	-1%	-1%
Cc1cccc(N2CCN(CCCNC(=O)C3CCCN(c4ncnc5c4nc4n5CCCCC4)C3)CC2C)c1 (stereo not given)	.	7%	12µM*	-1%	-5%	5%
COc1cc(NC(=O)c2ccco2)c(C(=O)O)cc1OC	-23%	1%	-22%	-1%	6%	-5%
CCN(CC)S(=O)(=O)c1cc(C(=O)Nc2cc(C)on2)ccc1Cl	.	2%	16µM*	-1%	-6%	i
COc1ccc(-c2cc(=O)oc3cc(OC(=O)C4CCCCC4)c(Cl)cc23)cc1	-12%	?	3.3µM*	?	6%	-1%
O=C1CCCN1CCCNC(=S)Nc1ccc(Nc2ccccc2)cc1	-7%	0%	15µM*	-1%	-3%	5%
C/C=C/c1ccc(OCC(=O)Nc2ccc(OC)c(OC)c2)c(OC)c1	0%	0%	16µM*	0%	-9%	-2%
O=CN1CCN(c2c([N+](=O)[O-])c(=O)oc3ccccc23)CC1	.	0%	13%	0%	-2%	3%
CN(C)/C=C(\C(=O)c1ccc(F)cc1F)c1nnnn1-c1ccccc1	16µM*	6%	-9%	0%	-7%	-10%
CCOc1cc(/C=C2\CCC/C(=C\c3cc(Cl)c(O)c(OCC)c3)C2=O)cc(Cl)c1O	-1%	6.5µM*	6.5µM*	?	-7%	-13%
Cc1cc(C(=O)N2CCCC(N3CCN(c4ccccc4C)CC3)C2)no1 (stereo not given)	.	.	.	.	.	-2%
SMILES	PKM2 activator	Rango release inh	ELG1 DNA repair	Rango-impB inh	Tb PFK block	Tb PGK inh
CCN(CC)C(=O)CSc1nc2ccc(NC(=O)CSc3nnc(N)s3)cc2s1	-1%	-10%	1%	?	-25%	-10%
COC(=O)C1C(=O)C2=C(CC1C)NC(C)=C(C(=O)OCCOc1ccccc1)C2c1ccc(C)o1 (stereo not given)	-7%	-24%	23µM*	0%	4%	-1%
COc1cc(CC(=O)Nc2cccc(S(=O)(=O)N(C)c3ccccc3)c2)cc(OC)c1OC	.	7%	9.2µM*	3%	1%	-7%
Cc1nn(Cc2ccc(Cl)c(Cl)c2)c(C)c1NC(=O)c1cc(-c2ccc3c(c2)OCO3)on1	8%	1%	?	0%	4%	-2%
Cc1onc(-c2ccccc2)c1C(=O)NCCc1ccc(Cl)cc1	-7%	0%	-6%	-1%	-4%	-11%
COc1ccc(N2C(=O)CC(Sc3nnnn3-c3ccc(F)cc3)C2=O)cc1 (stereo not given)	28µM*	0%	8%	0%	4%	-4%
Cc1ccc(NC(=O)CN(C)C(=O)c2n[nH]c(=O)c3ccccc23)cc1	-3%	1%	-7%	-2%	3%	6%
Cn1c(NCc2ccccc2)nc2c1c(=O)n(Cc1ccccc1)c(=O)n2C	?	2%	?	-1%	-1%	-4%
Oc1csc(Cc2nc(-c3ccccc3F)cs2)n1	-13%	-16%	?	-1%	-1%	i
O=C(NCCOC(=O)c1ccc(S(=O)(=O)N2CCOCC2)cc1)c1cccnc1	10%	0%	?	-3%	-2%	i
O=C(O)C1=CC(=C(c2ccc(O)c(C(=O)O)c2)c2ccc(O)c(C(=O)O)c2)C=CC1=O	.	.	3%	.	?	.
CC(C)(C)c1ccc(C(=O)NCCC(=O)Nc2ccc3c(c2)OCCO3)cc1	.	-9%	?	0%	20%	9%
COC(=O)c1ccc(NC(=O)c2ccc(CN3CCOCC3)cc2)cc1	-1%	2%	8.2µM*	2%	-3%	-1%
O=C(N/N=C/c1ccc(F)cc1)c1cc(-c2ccc3c(c2)OCO3)n[nH]1	8%	16%	6%	-2%	-23%	-10%
Cc1ccc2c(CC(=O)Nc3nnc(C(C)C)s3)coc2c1C	.	.	.	.	.	-4%
COc1ccc(/C=N/n2cnn(Cc3ccccc3Cl)c2=S)cc1	1%	13%	?	0%	-16%	-7%
Cc1cc(NC(=O)COc2ccccc2)n(-c2ccccc2)n1	1%	12%	16µM*	0%	3%	-1%

Source: PubChem
